Measured values reported in PubChem BioAssay (Tox21).
Records with an inconclusive call do not appear. Activity calls are given as the source filed them. Unless noted, the call rests on the fitted dose curve; in most records, active means well fitted curve in the direction sought with a large enough effect in the repeat runs; inconclusive means weak or mixed curves; inactive means no such curve, though single readings can be large; an effect the other way counts as inactive or inconclusive.

Key:
[1] = qHTS assay to test for compound auto fluorescence at 590 nm (red) in HepG2 cells (AID 720674)
Method in brief: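 Fluorescence at 590 nm emission following 540 nm excitation was recorded from HepG2 wells one hour after compound transfer, with DMSO-only wells as vehicle and Rose Bengal sodium equivalency as the scale.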

[2] = qHTS assay to test for compound auto fluorescence at 535 nm (green) in HepG2 cells (AID 720675); further: potency means the concentration at half of the fitted maximal effect
[3] = qHTS assay to test for compound auto fluorescence at 460 nm (blue) in HEK293 cells (AID 720678)
Method in brief: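 Cells were seeded and left to adhere for 4-5 hr at 37C. Compounds were then pin-transferred. After an overnight incubation at 37C under 5% CO2, intrinsic fluorescence at 405/460 nm was measured and referenced to triamterene.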

[4] = qHTS assay to test for compound auto fluorescence at 590 nm (red) in HEK293 cells (AID 720679)
Method in brief: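 Each well held 2,000 HEK293 cells in medium containing 10% dialyzed FBS. Following 4-5 hr attachment at 37C, 23 nL test compound or DMSO was added; plates sat overnight, and red fluorescence (540/590nm) was recorded.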

[5] = qHTS assay to test for compound auto fluorescence at 535 nm (green) in HEK293 cells (AID 720680); further: potency means the concentration at half of the fitted maximal effect
[6] = qHTS assay to test for compound auto fluorescence at 460 nm (blue) in HEK293 cell free culture (AID 720681)
Method in brief: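 Compounds were added to cell-free DMEM with 10% FBS and fluorescence read directly. The blue channel used 405 nm excitation and 460 nm emission, with triamterene as the reference fluorophore.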

[7] = qHTS assay to test for compound auto fluorescence at 535 nm (green) in HEK293 cell free culture (AID 720682); further: potency means the concentration at half of the fitted maximal effect
Method in brief: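 Each library compound, or DMSO control, is added by pintool to medium alone, comprising DMEM and 10% FBS. Emission at 535 nm following 485 nm excitation is quantified against fluorescein.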

[8] = qHTS assay to test for compound auto fluorescence at 590 nm (red) in HEK293 cell free culture (AID 720683)
Method in brief: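 Cell-free wells of DMEM with 10% FBS received compound, and intrinsic fluorescence was read at excitation/emission 540/590 nm. Values expressed as equivalence to Rose Bengal sodium.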

[9] = qHTS assay to test for compound auto fluorescence at 590 nm (red) in HepG2 cell free culture (AID 720684)
Method in brief: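 Compound was pinned into wells holding MEM with 10% FBS and no cells, and red fluorescence was read at Ex/Em 540/590 nm. Signal is expressed as auto fluorescence equivalency relative to Rose Bengal sodium.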

[10] = qHTS assay to test for compound auto fluorescence at 460 nm (blue) in HepG2 cell free culture (AID 720685)
Method in brief: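 Compound (23 nL) or DMSO pinned into cell-free MEM with 10% FBS; blue fluorescence read at 405/460 nm excitation/emission, expressed as auto-fluorescence equivalency to triamterene.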

[11] = qHTS assay to test for compound auto fluorescence at 535 nm (green) in HepG2 cell free culture (AID 720686); further: potency means the concentration at half of the fitted maximal effect
[12] = qHTS assay to test for compound auto fluorescence at 460 nm (blue) in HepG2 cells (AID 720687)
Method in brief: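 HepG2 cells in MEM with 10% FBS, attached overnight at 37 C, were exposed to compound or DMSO for 1 hr at 37 C, 5% CO2. Blue fluorescence was read at 405/460 nm, with triamterene as reference fluorophore.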

[13] = qHTS assay for small molecules that induce genotoxicity in human embryonic kidney cells expressing luciferase-tagged ATAD5 - cell viability (AID 651634; calls by dose curve; further: nearly all actives have a fitted effect of over 25% in size; further: potency means the concentration at half of the fitted maximal effect)
Method in brief: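 Seeding of 2,000 HEK293T ATAD5-luciferase cells per well preceded pin-tool compound transfer. Plates sat 15.5 hr at 37C under 5% CO2, then fluorescence was read after 30 min with CellTiter-Fluor.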

[14] = qHTS assay for small molecule disruptors of the mitochondrial membrane potential - cell viability (AID 720634; calls by dose curve; further: nearly all actives have a fitted effect of over 20% in size; further: potency means the concentration at half of the fitted maximal effect)
Method in brief: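 Measuring cytotoxicity alongside mitochondrial potential, the screen quantified ATP by luminescence in HepG2 cells after 1 hr compound incubation and a 30 min room-temperature CellTiter-Glo step.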

[15] = qHTS assay for small molecule agonists of the p53 signaling pathway - cell viability (AID 651633; calls by dose curve;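 further: p53RE-bla HCT reporter cells with a stable beta-lactamase p53 reporter; nearly all actives have a fitted effect of over 30% in size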)
Method in brief: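 p53RE-bla cells were treated with compound for 16 hours at 37 C. Cytotoxicity was then measured as CellTiter-Glo luminescence after 30 min at room temperature.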

[16] = biological target: Glucocorticoid receptor (Homo sapiens) (UniProt P04150); test: qHTS assay to identify small molecule agonists of the glucocorticoid receptor (GR) signaling pathway (AID 720691; active means well fitted activation curve with a large enough effect in the signal ratio in the repeat runs, not every such curve was filed as active; the % refers to the signal ratio); details: GR-bla HeLa, beta-lactamase reporter ratio, 18 h; activation: at 62.4 µM (top of the series)
Glucocorticoid receptor (Homo sapiens), sequence (P04150 whole entry, looked up): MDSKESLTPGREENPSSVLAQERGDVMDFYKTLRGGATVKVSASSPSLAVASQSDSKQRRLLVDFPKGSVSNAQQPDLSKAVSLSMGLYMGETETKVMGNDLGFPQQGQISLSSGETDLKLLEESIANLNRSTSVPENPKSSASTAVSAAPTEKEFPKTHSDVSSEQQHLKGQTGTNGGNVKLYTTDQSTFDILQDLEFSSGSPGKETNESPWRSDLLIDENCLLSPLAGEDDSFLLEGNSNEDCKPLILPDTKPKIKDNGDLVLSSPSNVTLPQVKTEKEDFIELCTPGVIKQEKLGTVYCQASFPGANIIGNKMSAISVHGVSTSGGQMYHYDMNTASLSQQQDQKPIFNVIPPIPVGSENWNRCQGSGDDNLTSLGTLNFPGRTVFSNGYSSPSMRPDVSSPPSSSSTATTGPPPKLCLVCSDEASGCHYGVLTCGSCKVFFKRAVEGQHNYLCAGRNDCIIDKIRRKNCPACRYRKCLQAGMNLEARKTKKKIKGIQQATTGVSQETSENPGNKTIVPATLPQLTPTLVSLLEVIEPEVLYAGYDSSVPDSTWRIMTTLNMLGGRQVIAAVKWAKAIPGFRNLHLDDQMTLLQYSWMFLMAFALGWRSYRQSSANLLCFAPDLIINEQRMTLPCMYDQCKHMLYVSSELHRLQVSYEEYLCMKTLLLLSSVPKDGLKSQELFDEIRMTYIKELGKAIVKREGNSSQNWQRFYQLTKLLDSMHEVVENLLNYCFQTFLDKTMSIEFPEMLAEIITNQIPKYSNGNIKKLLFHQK
Method in brief: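 Reporter read-out: fluorescence intensity following 2 h room-temperature LiveBLAzer B/G FRET substrate loading. Prior step: GR-bla HeLa cells held 4 h, then treated 18 h at 37 C.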

[17] = biological target: Glucocorticoid receptor (Homo sapiens) (UniProt P04150); test: qHTS assay to identify small molecule antagonists of the glucocorticoid receptor (GR) signaling pathway (AID 720692; active means well fitted inhibition curve with a large enough effect in the signal ratio in the repeat runs, not every such curve was filed as active; the % refers to the signal ratio)
Method in brief: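 Dexamethasone (5 nM final) stimulated a stably integrated GRE-beta-lactamase reporter in HeLa cells during 18 h co-incubation with compounds; signal was quantified as fluorescence intensity of B/G FRET substrate after 2 h.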

[18] = qHTS assay for small molecule disruptors of the mitochondrial membrane potential (AID 720635)
Method in brief: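 HepG2 cells exposed to compound 1 hr at 37C, then Mito-MPS dye 30 min. Ratio read of aggregate (540/590 nm) versus monomer (490/535 nm) fluorescence.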

Measured: Potency
Tags describe the fitted curve by direction and shape or compound fluorescence and quenching.

CNC(C)[C@@H]1CC[C@@H](N)[C@@H](O[C@H]2[C@H](O)[C@@H](O[C@H]3OC[C@](C)(O)[C@H](NC)[C@H]3O)[C@H](N)C[C@@H]2N)O1 (stereo partly specified)
not listed: [13] | [14] | [15] | [16] | [17] | [18]
inactive: all other assays above

CCCCC(C)(O)C/C=C/[C@H]1[C@H](O)CC(=O)[C@@H]1CCCCCCC(=O)OC (stereo partly specified)
not listed: [15] | [16] | [17] | [18]
inactive: all other assays above

CC(C)CCCC(C)NC(C)C (stereo unspecified)
not listed: [9] | [14] | [16] | [17] | [18]
inactive: all other assays above

CC1CCCC1
not listed: [5] | [13] | [14] | [15] | [16] | [17] | [18]
inactive: all other assays above

CCCCC/C=C\C/C=C\C/C=C\CCCCC(=O)O
not listed: [8] | [14] | [16] | [17] | [18]
inactive: all other assays above

Cc1cccc(C)c1NC(=O)NC1=CCCN1C
not listed: [15] | [18]
inactive: all other assays above

CC(Oc1ccccc1)C(=O)N[C@@H]1C(=O)N2[C@@H]1SC(C)(C)[C@@H]2C(=O)O (stereo partly specified)
not listed: [9] | [13] | [17]
inactive: all other assays above

Cc1cc2nc3c(=O)[nH]c(=O)nc-3n(C[C@H](O)[C@H](O)[C@H](O)COP(=O)(O)OP(=O)(O)OC[C@H]3O[C@@H](n4cnc5c(N)ncnc54)[C@H](O)[C@@H]3O)c2cc1C
active: [2] 14.1 µM | [5] 22.4 µM [fluorescent] | [7] 15.8 µM [fluorescent] | [11] 12.6 µM [fluorescent]
not listed: [6] | [13] | [17] | [18]
inactive: all other assays above

O=C(O)CN(CC(=O)O)CC1=CC2C(=CC1=O)Oc1cc(O)c(CN(CC(=O)O)CC(=O)O)cc1C21OC(=O)c2ccccc21 (stereo unspecified)
active: [2] 10 µM | [5] 11.2 µM [fluorescent] | [7] 11.2 µM [fluorescent] | [11] 11.2 µM [fluorescent]
inactive: [15] | [14] | [3] | [6] | [10] | [12]

COc1cc(Br)c(C[N+]2(CCOCCC3CCC4CC3C4(C)C)CCOCC2)cc1OC (stereo unspecified)
not listed: [14] | [17] | [18]
inactive: all other assays above

Cc1cc(-c2ccc(N=Nc3c(S(=O)(=O)O)cc4cc(S(=O)(=O)O)cc(N)c4c3O)c(C)c2)ccc1N=Nc1c(S(=O)(=O)O)cc2cc(S(=O)(=O)O)cc(N)c2c1O
not listed: [8] | [13] | [14] | [17] | [18]
inactive: all other assays above

OCC(O)CO
not listed: [13] | [14] | [15] | [16] | [17] | [18]
inactive: all other assays above

CC(=C\c1ccccc1)/C=C1/SC(=S)N(CC(=O)O)C1=O
active: [13] 21.1 µM
not listed: [2] | [16] | [17] | [18]
inactive: all other assays above

CN1CCN(CCC=C2c3ccccc3Sc3ccc(S(=O)(=O)N(C)C)cc32)CC1
active: [13] 29.8 µM
not listed: [5] | [9] | [14] | [15] | [16] | [17] | [18]
inactive: all other assays above

Nc1ncnc2c1ncn2[C@@H]1O[C@H](COP(=O)(O)OP(=O)(O)OP(=O)(O)O)[C@@H](O)[C@H]1O
active: [14] 9.44 µM
not listed: [2] | [9] | [17] | [18]
inactive: all other assays above

CO[C@@H]1[C@@H](O[C@@H]2O[C@H](C)[C@@H](O[C@H]3C[C@@](C)(O)[C@@H](OC(=O)CC(C)C)[C@H](C)O3)[C@H](N(C)C)[C@H]2O)[C@@H](CC=O)C[C@@H](C)C(=O)/C=C/C2OC2C[C@@H](C)OC(=O)C[C@H]1OC(C)=O (stereo partly specified)
not listed: [13] | [16] | [17] | [18]
inactive: all other assays above
